Here are results for five compounds from PubChem BioAssay (NCATS).

Assay [1] in a line: U-118MG Cancer Cell Toxicity qHTS against the NCATS CANVASS Library (AID 1347351). Further: potency means the concentration at half of the fitted maximal effect. The method, boiled down: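 1000 cells/well seeded and rested 4 h at 37 °C before pin transfer of compounds in an 11-pnt series. Exposure 72 h at 37 °C/5% CO2; viability by CellTiter-Glo luminescence after 15 min at room temperature.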
Assay [2] in a line: HPAF-II 24hr Apoptosis Induction qHTS against the NCATS CANVASS Library (AID 1347356). The method, boiled down: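 Apoptosis induction in HPAF-II pancreatic cancer cells is measured as caspase-3/7 luminescence after a 24-hour exposure to compounds.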
A short description of assay [3]: HEK293 18hr Apoptosis Induction qHTS against the NCATS CANVASS Library (AID 1347357). A digest of the protocol: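 Natural products applied to HEK293 for 18 hr; Caspase-Glo 3/7 readout.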
Assay [4] can be described thus: HPAF-II 18hr Apoptosis Induction qHTS against the NCATS CANVASS Library (AID 1347360). A digest of the protocol:
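Luminescent DEVD-substrate signal, proportional to caspase activity, is measured in HPAF-II cells after 18-hour treatment across a concentration series; doxorubicin serves as control.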

Assay [5] is described as follows: HEK293 12hr Apoptosis Induction qHTS against the NCATS CANVASS Library (AID 1347361). The method, boiled down: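 Luminescent caspase-3/7 signal, proportional to enzyme activity, was recorded from HEK293 cultures in DMEM + 10% FBS treated for 12 hours with titrated natural products (11 points). Doxorubicin (0.1nM - 4uM) served as control.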
For assay [6], the system named is NAD(P)H diaphorase (Clostridium kluyveri). Put plainly: Diaphorse counterscreen qHTS: Assay Interference Panel against the NCATS CANVASS Library (AID 1347362). The method, boiled down: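 Clostridium kluyveri diaphorase in PBS + 0.01% Tween-20 preincubated 15 min with compounds. Resazurin and NADH then added for 5 min at room temperature in the dark; resorufin fluorescence read (ex 525, em 598).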

Assay [7] in a line: KB-3-1 Cancer Cell Toxicity qHTS against the NCATS CANVASS Library (AID 1347366). Further: nearly all actives have a fitted effect of over 75% in size. Further: potency means the concentration at half of the fitted maximal effect. The method, boiled down:
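Cytotoxicity toward KB-3-1 cells (500/well, DMEM + 10% FBS) was scored by CellTiter-Glo luminescence following 72 hr exposure at 37C, with bortezomib titrated as control.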

The nature of assay [8]: qHTS for ATAD5 Antagonist screened against the NCATS CANVASS Library (AID 1347370). Further: nearly all actives have a fitted effect of over 65% in size. Further: potency means the concentration at half of the fitted maximal effect. The method, boiled down: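 HEK293T cells with a stably integrated ATAD5-controlled luciferase reporter were exposed to compounds (11-pt) alongside 10 uM 5-fluorouridine as ATAD5 stabilizer for 16hr at 37C. Viability was read by CellTiter-Fluor fluorescence, then ATAD5 by luminescence.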
Assay [9] can be described thus: J3T Cancer Cell Toxicity qHTS against the NCATS CANVASS Library (AID 1347371). Further: potency means the concentration at half of the fitted maximal effect. The method, boiled down:
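Viability of the J3T glioma line from dog is scored by ATP luminescence after a 72 hr incubation with natural products.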

Assay [10] concerns the target Nuclear receptor subfamily 1 group I member 3 (Homo sapiens) (UniProt Q14994). Put plainly: qHTS for Constitutive Androstane Receptor (CAR) Agonist screened against the NCATS CANVASS Library (AID 1347373).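 Further: every well also contained 1.5 µM PK11195 alongside the test compound.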 A digest of the protocol: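 CAR agonism is scored as CYP2B6-promoter luciferase induction in a double-stable transfected HepG2 line, where 1.5uM PK11195 is included in each well. Compounds were tested over a 24hr exposure.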

Assay [11] in a line: qHTS for Inflammasome Signaling Inhibitors: IL-1-beta AlphaLISA screen against the NCATS CANVASS Library (AID 1347379).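 Further: human THP-1 cells primed with LPS then triggered with ATP.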 A digest of the protocol: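 Human THP-1 cells were pretreated 1 hr at 37 °C with compounds (up to 57.5 uM final), then stimulated with LPS (250 ng/mL final) and ATP (1.25 mM final). Secreted IL-1B was read by AlphaLISA after 16 hr.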
Assay [12] can be described thus: Cytotoxicity qHTS for assessment of Hepg2 cells membrane integrity screened against the NCATS CANVASS Library (AID 1347387). The method, boiled down:
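Fluorescence proportional to lysed-cell number, from LDH leaking out of HepG2 cells exposed 5 hr at 37C to 0.59 nM - 46 uM compound (11-point qHTS), is measured after 10 min with CytoTox-ONE.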

The nature of assay [13]: Secretion counterscreen for inhibitors of the SERCaMP assay screened against the NCATS CANVASS Library (AID 1347390).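 Further: light from luciferase secreted into medium read as a measure of general secretion; series mostly up to about 77 µM.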 The method, boiled down: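 Natural products are titrated in an 11-point series up to 77 uM onto SH-SY5Y-GLuc STOP cells for 20 h. Secreted reporter activity is measured as coelenterazine-driven luminescence, with Brefeldin A on each plate.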
The nature of assay [14]: Vero-766 cells viability qHTS against the NCATS CANVASS Library: Counterscreen for Zika virus inhibition assay (AID 1347394). Further: series mostly up to about 46 µM; nearly all actives have a fitted effect of over 60% in size. The method, boiled down: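 Counterscreen for toxicity: Vero 766 cells exposed 72 h to an 11-point compound series, viability by CellTiter-Glo.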
Assay [15] can be described thus: Viability qHTS for inhibitors of the SERCaMP assay screened against the NCATS CANVASS Library (AID 1347400). Further: series mostly up to about 92 µM; nearly all actives have a fitted effect of over 70% in size. A digest of the protocol: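 Cytotoxicity counter-screen: ATP content (CellTiter-Glo luminescence) of SH-SY5Y-GLuc SERCaMP MJH297 cells after 48 h at 37C with compounds in an 11-point qHTS series.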
The nature of assay [16]: Redox Reaction Profiling qHTS: Assay Interference Panel against the NCATS CANVASS Library (AID 1347401). A digest of the protocol:
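Compounds in 11-point series incubated with 5 uM resazurin and 200 uM DTT in 50 mM HEPES pH 7.3, 50 mM NaCl. Resorufin fluorescence (Ex 525/Em 598) read before and after 15 min in the dark.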

The nature of assay [17]: MCF7 Cancer Cell Toxicity qHTS against the NCATS CANVASS Library (AID 1347369). Further: potency means the concentration at half of the fitted maximal effect. A digest of the protocol:
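This 72 hr qHTS scored MCF7 viability by CellTiterGlo luminescence, with 500 cells/well; bortezomib titration ran as control.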

The target in assay [18] is Nuclear receptor subfamily 1 group I member 3 (Homo sapiens) (UniProt Q14994). Put plainly: qHTS for Constitutive Androstane Receptor (CAR) Antagonist screened against the NCATS CANVASS Library (AID 1347372).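 Further: cells stimulated with 50 nM CITCO agonist so inhibition reflects antagonism; series mostly up to about 46 µM.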 The method, boiled down:
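HepG2 cells stably carrying hCAR and CYP2B6-2.2kb luciferase reporter, 2500 cells/well, compound with 50 nM CITCO agonist for 24hr at 37C. ONE-Glo luminescence measured CAR activity; CellTiter-Fluor read viability.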

Assay [19] is described as follows: 10-beta competent E. coli microbial cell viability qHTS against the NCATS CANVASS Library (AID 1347376). Further: series mostly up to about 46 µM. The method, boiled down: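 Cytotoxicity toward competent E. coli is scored from cellular ATP content via BacTiter-Glo luminescence following overnight compound exposure at 37C, 5% CO2.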
The nature of assay [20]: qHTS for H2AX Agonists against the NCATS CANVASS Library (AID 1347378).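 Further: phospho-H2AX S139 level in CHO-K1 lysates by TR-FRET emission ratio.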 Further: potency means the concentration at half of the fitted maximal effect. A digest of the protocol: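 Signal is the 665/620 nm emission ratio from europium cryptate and d2 antibody pair, rising with S139-phosphorylated H2AX. CHO-K1 cells saw test agents for 3 hr at 37C; detection ran 24 hr at room temperature.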

Records with an inconclusive call do not appear. Activity calls are given as the source filed them. The call rests on the fitted dose curve; in most records, active means well fitted curve in the direction sought with a large enough effect; inconclusive means small, poorly fitted or top-dose-only effect, or another doubt; inactive means no such curve, though single readings can be large; an effect the other way counts as inactive or inconclusive.

Nuclear receptor subfamily 1 group I member 3 (Homo sapiens), sequence (Q14994 whole entry, looked up): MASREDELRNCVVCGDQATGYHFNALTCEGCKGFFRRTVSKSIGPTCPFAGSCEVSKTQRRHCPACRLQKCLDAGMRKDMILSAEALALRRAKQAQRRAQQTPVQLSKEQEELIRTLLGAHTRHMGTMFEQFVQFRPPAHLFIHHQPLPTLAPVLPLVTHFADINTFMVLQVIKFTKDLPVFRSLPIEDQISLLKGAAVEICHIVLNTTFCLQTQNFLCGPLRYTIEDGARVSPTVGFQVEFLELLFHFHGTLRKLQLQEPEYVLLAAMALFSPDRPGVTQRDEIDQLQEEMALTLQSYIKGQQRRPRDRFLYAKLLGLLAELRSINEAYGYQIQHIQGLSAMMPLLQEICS

Turning to `C/C=C1/C2=CCCN3C(=O)O[C@H]([C@H]1O)[C@H]23`, the Potency entry in [1], in [3], in assay [4], in assay [6], in assay [7] and in assay [8] was “inactive” in each case. Further, the Potency entry in [9], in assay [10], in assay [11], in assay [13], in assay [14] and in assay [15] was “inactive” each time. The Potency entry in [16] is “inactive”. Also, the outcome in [2], in [5] and in [12] was inactive.

For the compound `CN1CC[C@]23c4ccccc4N[C@H]1[C@]21CCN(C)[C@H]3Nc2ccccc21`, the Potency entry in assay [1], in assay [3], in assay [4], in assay [6], in assay [7] and in assay [17] was “inactive” in each case. Besides, the Potency entry in [8], in assay [9], in assay [18], in [10], in [20] and in assay [11] was “inactive” throughout. The Potency result in [13], in [14], in [15] and in assay [16] was “inactive” each time. Also, the outcome in [2], in assay [5], in assay [19] and in assay [12] was inactive.

As to `C=C(Cl)[C@](Cl)(CBr)CC[C@@H](Br)C(C)(C)Cl`, the Potency is 8.41 µM (active) in assay [1]; 20.9 µM (active) in assay [7]; 6.59 µM (active) in [17]; 23.4 µM (active) in [8]; 4.18 µM (active) in assay [9]; 4.86 µM (active) in assay [20]. For the same compound, in assay [11], the Potency was 4.85 µM (active). In addition, the result in [2], in assay [5] and in assay [19] was inactive. Further, the Potency result in [3], in [4], in [6], in [18], in [10] and in assay [13] was “inactive” each time. The Potency result in assay [15] and in assay [16] was “inactive” in each case.

With `COC(=O)[C@]1([C@H]2CCC(=O)O2)CC(=O)c2c(O)cc(C)cc2O1`, the Potency result in assay [1], in assay [3], in assay [4], in assay [6], in [7] and in assay [17] was “inactive” in each case. Besides, the Potency result in assay [8], in assay [9], in assay [18], in assay [10], in assay [20] and in assay [11] was “inactive” in each case. Moreover, the Potency result in assay [13], in [14], in [15] and in [16] was “inactive” each time. The result in assay [2], in [5], in assay [19] and in [12] was inactive.

With `[C-]#[N+][C@@]12C(=O)[C@@H]3[C@@H](O[C@@]4(C(=O)N(C)c5cccc1c54)C3(C)C)C(=O)[C@@]2(C)C=C`, the Potency result in [1], in assay [3], in assay [4], in assay [6], in [7] and in assay [17] was “inactive” throughout. Moreover, the Potency result in assay [8], in [9], in assay [18], in [10], in assay [20] and in assay [11] was “inactive” in each case. Also, the Potency result in [13], in assay [14], in [15] and in [16] was “inactive” in each case. Besides, the call in [2], in assay [5], in [19] and in assay [12] was inactive.
